Measured values published in PubChem BioAssay (Tox21).
Results filed as inconclusive are left out. Where a call stands in place of a potency, no number is given. Values without a mark were called inactive. The source made the active and inactive calls. Calls follow the shape of the full dose curve.

assay: cAMP Responsive Elements (CRE) small molecule agonists, cell-based qHTS assay (AID 1963590); settings: CRE-bla HEK293T, beta-lactamase FRET ratio, 3 h; series mostly up to 92.4 µM
From the text: U.S. Tox21 Program National Center for Advancing Translational Sciences [NCATS] Division of Preclinical Innovation [DPI] U.S. Environmental Protection Agency [EPA] National Institutes of Environmental Health Sciences [NIEHS] National Toxicology Program [NTP] U.S. Food and Drug Administration [FDA] Tox21 Assay Overview: CREB (cyclic-AMP Responsive Element Binding Protein) is a cellular transcription factor. It binds to certain DNA sequences called cAMP Responsive Elements (CRE) and regulates the transcription of the genes. […] This cell line can be used to find agonists/antagonists of the cyclic AMP signaling pathway. The activation of the report gene under culture conditions can be detected by fluorescence intensity. This cell line has been used to screen the Tox21 10K compound library to identify agonists that induce oxidative stress.
Tox21 Assay Protocol Summary: CRE-bla Hek 293T cells were suspended in assay medium (DMEM containing 10% dialyzed FBS, 0.1 mM NEAA, 1 mM sodium pyruvate and 25 mM HEPES) and dispensed at 2,000 cells/5 uL /well into 1536-well black wall/clear bottom plates using a Multidrop Combi (ThermoFisher Scientific, Waltham, MA) dispenser. After the assay plates were incubated at 37 C/5% CO2 for 18 hrs, 23 nL of compounds dissolved in DMSO, positive controls or DMSO only was transferred to the assay plate by a pintool workstation (Kalypsys, San Diego, CA). After the plates were incubated at 37 C/5% CO2 for 3 hrs, 1 uL of LiveBLAzer B/G FRET substrate (Invitrogen, Carlsbad, CA) was added to each well using Bioraptr Flying Reagent Dispenser (FRD, Aurora Discovery, San Diego, CA). The plates were incubated at room temperature for 2 h.

| SMILES | Potency | activation |
| --- | --- | --- |
| C#Cc1ccc(-c2ccccc2F)cc1 | inactive |  |
| NS(=O)(=O)Cc1noc2ccccc12 | inactive |  |
| C[C@]12CCC(=O)C=C1CC[C@@H]1[C@@H]2[C@@H](O)C[C@@]2(C)[C@H]1CC[C@]2(O)C(=O)COC(=O)CCC(=O)O | inactive |  |
| CC(=O)OC1CCC(C(C)(C)C)CC1 (stereo not given) | inactive |  |
| C=CCON/C(CCC)=C1\C(=O)CC(C)(C)C(C(=O)OC)=C1O | inactive |  |
| CCCCNc1ccc(NCCCC)c2c1C(=O)c1ccccc1C2=O |  | -1.16% [at 19 µM] |
| O=C(O)c1c(Cl)cccc1Cl | inactive |  |
| CC(C)NCC(O)c1ccc(NS(C)(=O)=O)cc1 (stereo not given) | inactive |  |
| CC(=O)OC(C)=O | inactive |  |
| N=C(N)c1ccc(OCCCOc2ccc(C(=N)N)cc2)cc1 | inactive |  |
| CC1=CC[C@H](C(C)C)C=C1 | inactive |  |
| CCCCOCC | inactive |  |
| CCOC(=O)Cn1c(=O)sc2cccc(Cl)c21 | inactive |  |
| CCCCCCC(O)CCOC(C)=O (stereo not given) | inactive |  |
| Nc1cc([N+](=O)[O-])cc(Cl)c1O | inactive |  |
| COc1ccc(-c2cc(=O)c3c(O)cc(O[C@@H]4O[C@H](CO[C@@H]5O[C@@H](C)[C@H](O)[C@@H](O)[C@H]5O)[C@@H](O)[C@H](O)[C@H]4O)cc3o2)cc1O | inactive |  |
| COc1ccc(N)c([N+](=O)[O-])c1 | inactive |  |
| COC(=O)N/N=C/c1c[n+]([O-])c2ccccc2[n+]1[O-] | inactive |  |
| CCOCC(O)COc1ccc(NC(=O)CC[S+](C)C)cc1 (stereo not given) | inactive |  |
| Nc1cc(C(=O)O)ccc1Cl | inactive |  |

| SMILES | Potency | activation |
| --- | --- | --- |
| OCCCCCCO | inactive |  |
| O=CCCc1ccccc1 | inactive |  |
| CC(=O)[C@H]1CC[C@H]2[C@@H]3C[C@H](C)C4=CC(=O)CC[C@]4(C)[C@H]3[C@@H](O)C[C@]12C | inactive |  |
| COc1ccc(OC)c(N=Nc2c(O)ccc3ccccc23)c1 | inactive |  |
| Cc1ccc2ccccc2n1 | inactive |  |
| CC(C)[N+](C)(C)CC(O)COc1cccc2ccccc12 (stereo not given) | inactive |  |
| CCOC(=O)C1=C(C)NC(C)=C(C(=O)OC)C1c1cccc([N+](=O)[O-])c1 (stereo not given) | inactive |  |
| C=CC(=O)OCC[N+](C)(C)C | inactive |  |
| NCCCC[C@H](N[C@@H](CCc1ccccc1)C(=O)O)C(=O)N1CCC[C@H]1C(=O)O | inactive |  |
| OCCN1CN(CCO)CN(CCO)C1 | inactive |  |
| Oc1ccc(Oc2ccccc2)cc1 | inactive |  |
| COC(=O)[C@H]1[C@H]2C[C@@H]3c4[nH]c5cc(OC)ccc5c4CCN3C[C@H]2C[C@@H](OC(=O)COc2ccc(OC)cc2)[C@@H]1OC | inactive |  |
| NC(=O)CC[C@@H](N)C(=O)O | inactive |  |
| Oc1ccccc1Cc1ccccc1O | inactive |  |
| CCN(CC)C(=O)Nc1ccc(OCC(O)CNC(C)(C)C)c(C(C)=O)c1 (stereo not given) | inactive |  |
| CC(C(=O)O)c1ccc2c(c1)CC(=O)c1ccccc1S2 (stereo not given) | inactive |  |
| O=c1c2ccccc2nnn1CCl | inactive |  |
| Cc1cnc(NS(=O)(=O)c2ccc(N)cc2)nc1 | inactive |  |
| CC1OC(=O)C(C)OC1=O (stereo not given) | inactive |  |
| Cc1nc2n(c(=O)c1CCN1CCC(c3noc4cc(F)ccc34)CC1)CCCC2 | inactive |  |
